PubChem BioAssay (NCI)
About 79,000 compounds went through this panel and 15% of them were active in at least one assay; those are over-represented in the sample as a whole. Unmarked numbers belong to inactive results. Active and inactive are the calls of the source. Cut-off read from the data, not from the text of the source: active = growth inhibition above about 70%; inactive = the rest.

Key:
[1] = NCI Yeast Anticancer Drug Screen. Data for the rad52 strain (AID 147);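 note: 0% = growth of vehicle-treated control cultures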; settings: S. cerevisiae rad52 mutant growth inhibition, active compounds read high
How it was run: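 Growth of repair-deficient yeast cells was compared between compound-treated and vehicle-treated cultures to give percent inhibition.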

[2] = NCI Yeast Anticancer Drug Screen. Data for the wt1 strain (AID 149);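 note: 0% = growth of vehicle-treated wt1 cultures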; settings: S. cerevisiae wt1 strain (SPY 50644) growth inhibition, active compounds read high
How it was run: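 wt1 yeast, compound-treated; % growth inhibition vs vehicle control.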

[3] = NCI Yeast Anticancer Drug Screen. Data for the rad50EPP+ strain (AID 151);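 note: 0% = growth of vehicle-treated control cultures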; settings: S. cerevisiae rad50 mutant strain, active compounds read high
How it was run: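 Measured: growth inhibition of rad50EPP+ yeast. Reference: vehicle-treated controls. Screen uses strains with defined genetic alterations in DNA damage repair or cell cycle control.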

[4] = NCI Yeast Anticancer Drug Screen. Data for the rad50 strain (AID 155);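 note: 0% = growth of vehicle-only cultures of the same strain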; settings: S. cerevisiae rad50 strain growth inhibition, active compounds read high
How it was run: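 Genetically altered yeast (DNA repair pathway); compound treatment; growth inhibition vs vehicle ctrl.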

[5] = NCI Yeast Anticancer Drug Screen. Data for the mec2-1 strain (AID 157); settings: S. cerevisiae mec2-1 strain, active compounds read high
How it was run: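 Compounds were applied to mec2-1 yeast cells. Their growth was then compared with that of vehicle-treated cultures to give growth inhibition.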

[6] = NCI Yeast Anticancer Drug Screen. Data for the rad14 strain (AID 159);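 note: 0% = growth of vehicle-treated control cultures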; settings: S. cerevisiae rad14 strain growth inhibition, active compounds read high
How it was run: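 Test compounds were applied to a repair-deficient yeast strain. Its growth was then compared with that of cultures given vehicle alone, and inhibition was expressed relative to those controls.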

[7] = NCI Yeast Anticancer Drug Screen. Data for the sgs1 mgt1 strain (AID 161);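 note: 0% = growth of cultures given vehicle only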; settings: S. cerevisiae sgs1 mgt1 strain, active compounds read high
How it was run: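 Compounds are added to genetically altered yeast, and growth is compared with cultures given vehicle alone to give percent inhibition.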

[8] = NCI Yeast Anticancer Drug Screen. Data for the CLN2oe strain (AID 163);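 note: 0% = growth of vehicle-only control cultures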; settings: S. cerevisiae CLN2oe strain, active compounds read high
How it was run: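 Cells of an engineered yeast line with disturbed cell-cycle regulation are treated with compound. Inhibition of growth is then calculated relative to the vehicle-treated reference.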

[9] = NCI Yeast Anticancer Drug Screen. Data for the cln2 rad14 strain (AID 165);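 note: 0% = growth equal to vehicle treated cultures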; settings: S. cerevisiae cln2 rad14 strain, active compounds read high
How it was run: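 Strain: cln2 rad14 yeast, altered in cell cycle control and DNA damage repair. Read-out: growth inhibition vs vehicle.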

[10] = NCI Yeast Anticancer Drug Screen. Data for the bub3 strain (AID 167); settings: S. cerevisiae bub3 mutant strain, active compounds read high
How it was run: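 Yeast carrying a defined mutation is treated with each compound, and growth is compared with that of vehicle-exposed cells to give inhibition.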

[11] = NCI Yeast Anticancer Drug Screen. Data for the mlh1 strain (AID 171);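 note: 0% = growth of vehicle-treated control cultures of the same strain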; settings: S. cerevisiae mlh1 strain growth inhibition, active compounds read high
How it was run: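 Test agents were incubated with yeast bearing a defined DNA damage repair or cell cycle control alteration; values are growth inhibition normalised to vehicle-treated cultures.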

[12] = NCI Yeast Anticancer Drug Screen. Data for the sgs1 strain (AID 173);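 note: 0% = growth of vehicle-only control cultures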; settings: S. cerevisiae sgs1 mutant, active compounds read high
How it was run: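 Strain with an altered DNA repair or cell cycle pathway exposed to compound. Growth then measured. Value = inhibition versus vehicle control.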

[13] = NCI Yeast Anticancer Drug Screen. Data for the mlh1 rad18 strain (AID 175); settings: S. cerevisiae mlh1 rad18 strain growth inhibition, active compounds read high
How it was run: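 A repair-deficient yeast strain is exposed to test compound, and growth is scored relative to vehicle-treated controls.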

[14] = NCI Yeast Anticancer Drug Screen. Data for the rad18 strain (AID 177); settings: S. cerevisiae rad18 mutant growth inhibition, active compounds read high
How it was run: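 DNA-repair-defective yeast; compound treatment; growth inhibition scored against vehicle.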

[15] = NCI Yeast Anticancer Drug Screen. Data for the mgt1 strain (AID 153); settings: S. cerevisiae mgt1 mutant growth inhibition, active compounds read high
How it was run: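 Compounds were applied to mgt1 mutant yeast, and growth was then compared against vehicle-treated control cultures to give percent inhibition.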

[16] = at 5.0 µM (retest, dose inferred, filed as 0.5)
[17] = at 50.0 µM (retest, dose inferred, filed as 5.0)

`CC1CN(/N=C\c2ccc([N+](=O)[O-])o2)C(=O)O1` (stereo unspecified) gave a growth inhibition ([1]; at 1.2 µM) of 1%, a growth inhibition ([1]; at 3.7 µM) of 3% and a growth inhibition ([1]; at 11.0 µM) of 9%. For the same molecule, the growth inhibition ([1]; at 33.0 µM) was 19%, the growth inhibition ([1]; at 100.0 µM) was 59% and the growth inhibition ([2]; at 1.2 µM) was -2%. For the same molecule, the growth inhibition ([2]; at 3.7 µM) was -2%, the growth inhibition ([2]; at 11.0 µM) was -2% and the growth inhibition ([2]; at 33.0 µM) was 1%. For the same molecule, the growth inhibition ([2]; at 100.0 µM) was 10%, the growth inhibition ([3]; at 1.2 µM) was 0% and the growth inhibition ([3]; at 3.7 µM) was -1%. The growth inhibition ([3]; at 11.0 µM) was 4%, the growth inhibition ([3]; at 33.0 µM) was 15% and the growth inhibition ([3]; at 100.0 µM) was 48%. The growth inhibition ([4]; at 1.2 µM) was 9%, the growth inhibition ([4]; at 3.7 µM) was 46% and the growth inhibition [4, 16] was 8%. For the same molecule, the growth inhibition ([4]; at 11.0 µM) was 32%, the growth inhibition ([4]; at 33.0 µM) was 24% and the growth inhibition [4, 17] was 53%. The growth inhibition ([4]; at 50.0 µM) was 75.7% (active), the growth inhibition ([4]; at 100.0 µM) was 72% (active) and the growth inhibition ([5]; at 1.2 µM) was 2%. For the same molecule, the growth inhibition ([5]; at 3.7 µM) was 4%, the growth inhibition [5, 16] was -25% and the growth inhibition ([5]; at 11.0 µM) was 6%. It also gave a growth inhibition ([5]; at 33.0 µM) of 12%, a growth inhibition [5, 17] of 46% and a growth inhibition ([5]; at 50.0 µM) of 20.6%. The growth inhibition ([5]; at 100.0 µM) was 45%, the growth inhibition ([6]; at 1.2 µM) was 0% and the growth inhibition ([6]; at 3.7 µM) was -3%. It also gave a growth inhibition ([6]; at 11.0 µM) of -2%, a growth inhibition ([6]; at 33.0 µM) of 10% and a growth inhibition ([6]; at 100.0 µM) of 47%. The growth inhibition [7, 16] was 27%, the growth inhibition [7, 17] was 83% (active) and the growth inhibition ([7]; at 50.0 µM) was 86.1% (active). The growth inhibition ([8]; at 1.2 µM) was -7%, the growth inhibition ([8]; at 3.7 µM) was -6% and the growth inhibition ([8]; at 11.0 µM) was -3%. It also gave a growth inhibition ([8]; at 33.0 µM) of -7%, a growth inhibition ([8]; at 100.0 µM) of -6% and a growth inhibition [9, 16] of -3%. The growth inhibition [9, 17] was 45%, the growth inhibition ([9]; at 50.0 µM) was 18.9% and the growth inhibition ([10]; at 1.2 µM) was -1%. The growth inhibition ([10]; at 3.7 µM) was 3%, the growth inhibition [10, 16] was -8% and the growth inhibition ([10]; at 11.0 µM) was 0%. The growth inhibition ([10]; at 33.0 µM) was 2%, the growth inhibition [10, 17] was 14% and the growth inhibition ([10]; at 50.0 µM) was 14.1%. It also gave a growth inhibition ([10]; at 100.0 µM) of 9%, a growth inhibition ([11]; at 1.2 µM) of 0% and a growth inhibition ([11]; at 3.7 µM) of -2%. For the same molecule, the growth inhibition ([11]; at 11.0 µM) was -1%, the growth inhibition ([11]; at 33.0 µM) was 3% and the growth inhibition ([11]; at 100.0 µM) was 16%. The growth inhibition ([12]; at 1.2 µM) was 7%, the growth inhibition ([12]; at 3.7 µM) was 11% and the growth inhibition ([12]; at 11.0 µM) was 27%. The growth inhibition ([12]; at 33.0 µM) was 56%, the growth inhibition ([12]; at 100.0 µM) was 87% (active) and the growth inhibition [13, 16] was 18%. The growth inhibition [13, 17] was 71% (active), the growth inhibition ([13]; at 50.0 µM) was 85.8% (active) and the growth inhibition ([14]; at 1.2 µM) was 78% (active). For the same molecule, the growth inhibition ([14]; at 3.7 µM) was 85% (active), the growth inhibition ([14]; at 11.0 µM) was 88% (active) and the growth inhibition ([14]; at 33.0 µM) was 93% (active). For the same molecule, the growth inhibition ([14]; at 100.0 µM) was 97% (active).
`COc1cc2c(cc1O)[C@H](C)C(c1ccccc1OC)O2` (stereo partly specified) gave a growth inhibition ([1]; at 1.2 µM) of -41%, a growth inhibition ([1]; at 3.7 µM) of -34% and a growth inhibition ([1]; at 11.0 µM) of -31%. The growth inhibition ([1]; at 33.0 µM) was -19%, the growth inhibition ([1]; at 100.0 µM) was 96% (active) and the growth inhibition ([2]; at 1.2 µM) was -11%. The growth inhibition ([2]; at 3.7 µM) was -13%, the growth inhibition ([2]; at 11.0 µM) was -13% and the growth inhibition ([2]; at 33.0 µM) was -17%. For the same molecule, the growth inhibition ([2]; at 100.0 µM) was 96% (active), the growth inhibition ([3]; at 1.2 µM) was -39% and the growth inhibition ([3]; at 3.7 µM) was -68%. It also gave a growth inhibition ([3]; at 11.0 µM) of -54%, a growth inhibition ([3]; at 33.0 µM) of -8% and a growth inhibition ([3]; at 100.0 µM) of 19%. For the same molecule, the growth inhibition ([15]; at 1.2 µM) was 1%, the growth inhibition ([15]; at 3.7 µM) was 5% and the growth inhibition ([15]; at 11.0 µM) was -4%. The growth inhibition ([15]; at 33.0 µM) was 33%, the growth inhibition ([15]; at 100.0 µM) was 97% (active) and the growth inhibition ([4]; at 1.2 µM) was -4%. For the same molecule, the growth inhibition ([4]; at 3.7 µM) was -2%, the growth inhibition [4, 16] was -13% and the growth inhibition ([4]; at 11.0 µM) was -8%. For the same molecule, the growth inhibition ([4]; at 33.0 µM) was 4%, the growth inhibition [4, 17] was 4% and the growth inhibition ([4]; at 50.0 µM) was 15.5%. The growth inhibition ([4]; at 100.0 µM) was 96% (active), the growth inhibition ([5]; at 1.2 µM) was -27% and the growth inhibition ([5]; at 3.7 µM) was -15%. It also gave a growth inhibition [5, 16] of -44%, a growth inhibition ([5]; at 11.0 µM) of -20% and a growth inhibition ([5]; at 33.0 µM) of 6%. The growth inhibition [5, 17] was 13%, the growth inhibition ([5]; at 50.0 µM) was 17.6% and the growth inhibition ([5]; at 100.0 µM) was 95% (active). For the same molecule, the growth inhibition [7, 16] was -16%, the growth inhibition [7, 17] was 59% and the growth inhibition ([7]; at 50.0 µM) was 68%. The growth inhibition ([8]; at 1.2 µM) was 14%, the growth inhibition ([8]; at 3.7 µM) was 9% and the growth inhibition ([8]; at 11.0 µM) was 5%. The growth inhibition ([8]; at 33.0 µM) was 18%, the growth inhibition ([8]; at 100.0 µM) was 97% (active) and the growth inhibition [9, 16] was 26%. It also gave a growth inhibition [9, 17] of 24%, a growth inhibition ([9]; at 50.0 µM) of 29.9% and a growth inhibition ([10]; at 1.2 µM) of 24%. For the same molecule, the growth inhibition ([10]; at 3.7 µM) was 32%, the growth inhibition [10, 16] was 20% and the growth inhibition ([10]; at 11.0 µM) was 22%. For the same molecule, the growth inhibition ([10]; at 33.0 µM) was 55%, the growth inhibition [10, 17] was 81% (active) and the growth inhibition ([10]; at 50.0 µM) was 62.4%. For the same molecule, the growth inhibition ([10]; at 100.0 µM) was 97% (active), the growth inhibition ([11]; at 1.2 µM) was 17% and the growth inhibition ([11]; at 3.7 µM) was 24%. The growth inhibition ([11]; at 11.0 µM) was -2%, the growth inhibition ([11]; at 33.0 µM) was 47% and the growth inhibition ([11]; at 100.0 µM) was 97% (active). For the same molecule, the growth inhibition ([12]; at 1.2 µM) was -10%, the growth inhibition ([12]; at 3.7 µM) was -17% and the growth inhibition ([12]; at 11.0 µM) was -12%. The growth inhibition ([12]; at 33.0 µM) was 10%, the growth inhibition ([12]; at 100.0 µM) was 96% (active) and the growth inhibition [13, 16] was 1%. For the same molecule, the growth inhibition [13, 17] was 22%, the growth inhibition ([13]; at 50.0 µM) was 19.6% and the growth inhibition ([14]; at 1.2 µM) was -9%. It also gave a growth inhibition ([14]; at 3.7 µM) of -22%, a growth inhibition ([14]; at 11.0 µM) of 11% and a growth inhibition ([14]; at 33.0 µM) of 20%. The growth inhibition ([14]; at 100.0 µM) was 94% (active).
